IDE exosite inh: exo-site inhibitors of human IDE, primary screen, biochemical, fluorescence anisotropy, probe displacement. z-score at 20 µM. AID 1259349, 2017. purified IDE, FL-6b probe fluorescence polarization; hits give low values. Insulin-degrading enzyme (Homo sapiens), P14735. actives 6.3% (n = 17,000);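 active means z-score of -3 or lower, meaning strong loss of probe binding signal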;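 further: His-tagged human IDE residues 42-1019 made in E. coli with 30 nM FL-6b probe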
Target sequence (P14735 42-1019 limits assumed): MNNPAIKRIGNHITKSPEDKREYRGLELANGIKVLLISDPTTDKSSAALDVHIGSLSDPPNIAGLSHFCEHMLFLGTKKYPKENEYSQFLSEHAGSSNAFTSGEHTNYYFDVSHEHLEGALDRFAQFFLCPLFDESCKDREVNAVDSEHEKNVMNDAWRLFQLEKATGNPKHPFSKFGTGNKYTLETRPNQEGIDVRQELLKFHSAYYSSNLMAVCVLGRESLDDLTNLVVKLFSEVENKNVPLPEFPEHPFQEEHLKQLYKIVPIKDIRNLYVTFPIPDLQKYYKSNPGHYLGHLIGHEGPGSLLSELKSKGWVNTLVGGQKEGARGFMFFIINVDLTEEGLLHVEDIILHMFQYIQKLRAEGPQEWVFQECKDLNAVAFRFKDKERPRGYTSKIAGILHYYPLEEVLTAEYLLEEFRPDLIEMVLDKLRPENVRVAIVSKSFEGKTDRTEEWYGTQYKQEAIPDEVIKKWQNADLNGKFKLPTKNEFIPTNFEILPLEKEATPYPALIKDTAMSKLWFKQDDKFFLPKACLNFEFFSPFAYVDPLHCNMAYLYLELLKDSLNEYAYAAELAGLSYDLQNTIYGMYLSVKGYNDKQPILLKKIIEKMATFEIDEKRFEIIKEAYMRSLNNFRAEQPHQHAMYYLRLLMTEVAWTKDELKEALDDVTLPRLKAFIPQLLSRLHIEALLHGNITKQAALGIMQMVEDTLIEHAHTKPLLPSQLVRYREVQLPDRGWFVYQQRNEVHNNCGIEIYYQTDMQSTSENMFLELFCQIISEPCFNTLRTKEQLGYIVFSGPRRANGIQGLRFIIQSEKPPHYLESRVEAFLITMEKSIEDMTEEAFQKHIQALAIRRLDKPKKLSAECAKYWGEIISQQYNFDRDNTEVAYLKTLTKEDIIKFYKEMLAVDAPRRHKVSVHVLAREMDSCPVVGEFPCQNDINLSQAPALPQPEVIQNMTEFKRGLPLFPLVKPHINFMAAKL
Numbers stand for hits; - = inactive. The full list was thinned out, with hits kept by preference.

SMILES	IDE exosite inh
CCCC#Cc1ccc([C@H]2[C@@H](C#N)N(C(=O)C3CC3)[C@H]2CO)cc1	-
Cc1noc(C)c1NC(=O)N(C)C[C@H]1OCCCC[C@H](C)Oc2ccc(NC(=O)Nc3ccc(C(F)(F)F)cc3)cc2C(=O)N([C@H](C)CO)C[C@@H]1C	-
O=C(Cc1ccccn1)N1CC(=O)N2[C@@H](CO)[C@@H](c3ccc(-c4ccc(F)cc4)cc3)[C@@H]2C1	-
COc1cccc(-c2ccc([C@@H]3[C@@H](CO)N4CCCCN(C(=O)c5ccc(F)cc5)C[C@@H]34)cc2)c1	-
COc1ccccc1-c1cn(CC[C@@H]2CC[C@@H](NC(=O)C3CCCCC3)[C@H](CO)O2)nn1	-
O=C(NC1CCCC1)N1CC(=O)N2[C@H](CO)[C@H](c3ccc(-c4ccc(F)cc4)cc3)[C@@H]2C1	-
CO[C@@H](CN(C)S(=O)(=O)c1ccc(C)cc1)[C@H](C)CN(C(=O)Nc1ccccc1F)[C@@H](C)CO	-
COc1ccc(C#Cc2ccc([C@@H]3[C@@H](CO)N4C(=O)CN(C(=O)Nc5ccccc5F)C[C@H]34)cc2)cc1	-
OC[C@H]1[C@@H](c2ccc(C#Cc3ccccc3)cc2)[C@@H]2CN(CC3CCOCC3)CCCCN12	-5.4
O=S(=O)(c1ccccc1F)N1CCCCN2[C@H](CO)[C@H](c3ccc(-c4cccnc4)cc3)[C@@H]2C1	-
O=C(Nc1ccccc1)N1CCCCN2[C@@H](CO)[C@H](c3ccc(C#Cc4cccnc4)cc3)[C@@H]2C1	-5.33
CCCC#Cc1ccc([C@H]2[C@@H](CO)N(C(C)=O)[C@@H]2CNC(=O)C2CC2)cc1	-
CN1C(=O)c2cc(NC(=O)Nc3ccccc3Cl)ccc2OC[C@@H]2O[C@@H](CC(=O)NCCCN3CCOCC3)CC[C@@H]21	-5.1
O=C(NC1CCCCC1)N1CC(=O)N2[C@@H](CO)[C@H](c3ccc(-c4ccncc4)cc3)[C@@H]2C1	-
O=C(N[C@H]1C=C[C@H](CC(=O)N2CCC(Cc3ccccc3)CC2)O[C@H]1CO)c1cnccn1	-
CC(=O)N1CC(=O)N2[C@@H](CO)[C@H](c3ccc(C#Cc4cccnc4)cc3)[C@@H]2C1	-
O=C(O)C[C@H]1C=C[C@H](NC(=O)Nc2cc(F)ccc2F)[C@@H](CO)O1	-
CCCC#Cc1ccc([C@H]2[C@H]3CN(Cc4ccncc4)CCCCN3[C@H]2CO)cc1	-
C/C=C/c1ccccc1[C@H]1[C@@H](C#N)N(C(=O)NC2CCCCC2)[C@H]1CO	-
C[C@@H]1CN([C@H](C)CO)C(=O)c2ccccc2-c2ccccc2CO[C@H]1CN(C)C(=O)Nc1cccc(Cl)c1Cl	-
N#C[C@H]1[C@H](c2ccc(-c3cccc(F)c3)cc2)[C@H](CO)N1C(=O)NC1CCCC1	-
O=C(Cc1ccccn1)N1CC(=O)N2[C@H](CO)[C@@H](c3ccc(C#CCC4CCCC4)cc3)[C@@H]2C1	-
COc1ccc(-c2ccc([C@@H]3[C@@H](C#N)N(C(=O)C4CCC4)[C@H]3CO)cc2)cc1	-
CCC(=O)N1[C@H](CO)[C@@H](c2ccccc2)[C@H]1CN(C(C)C)S(C)(=O)=O	-
O=C(C1CCCCC1)N1CC(=O)N2[C@@H](CO)[C@H](c3ccc(-c4cccnc4)cc3)[C@@H]2C1	-
SMILES	IDE exosite inh
Cc1ccccc1-c1ccc([C@@H]2[C@@H](CO)N3CCCCN(C(=O)c4cccnc4)C[C@@H]23)cc1	-8
OC[C@H]1[C@@H](c2ccc(-c3ccncc3)cc2)[C@@H]2CN(Cc3ccccn3)CCCCN12	-
O=C(CN1CCOCC1)N1CCCCN2[C@H](CO)[C@@H](c3ccc(Br)cc3)[C@H]2C1	-
COc1ccccc1CN1C[C@@H]2N[C@H](C1)C2c1ccc(-c2ccc(C(=O)N(C)C)cc2)cc1 (some centres not stated)	-
CN(C)C(=O)c1cccc(-c2ccc([C@H]3[C@H](CO)N4C(=O)CN(C(=O)CC5CC5)C[C@@H]34)cc2)c1	-
COc1ccc(S(=O)(=O)Nc2ccc3c(c2)OC[C@H](C)NC[C@@H](C)[C@@H](OC)CN(C)C3=O)cc1	-
Cc1ccc(S(=O)(=O)Nc2ccc3c(c2)C(=O)N(C)[C@@H]2CC[C@H](CC(=O)NCCc4ccncc4)O[C@@H]2CO3)cc1	-
CCC(=O)N[C@H]1CC[C@H](CC(=O)NCc2ccccc2F)O[C@H]1CO	-
C/C=C/c1ccc([C@H]2[C@H](CO)N3C(=O)CN(Cc4ccccc4)C[C@@H]23)cc1	-
CN(C)CC#Cc1ccc([C@H]2[C@H]3CN(C(=O)c4ccc5c(c4)OCO5)CCCCN3[C@H]2CO)cc1	-
C(=C\c1ccc(C2[C@@H]3CN(Cc4cocn4)C[C@H]2N3)cc1)/c1ccccc1 (some centres not stated)	-
O=S(=O)(c1cccs1)N1CCCCN2[C@H](CO)[C@H](c3ccc(-c4ccccc4)cc3)[C@@H]2C1	-
O=C(Nc1ccc(F)cc1)N1CC(=O)N2[C@H](CO)[C@@H](c3ccc(C#Cc4ccc(F)cc4)cc3)[C@@H]2C1	-
COc1ccccc1NC(=O)N1CC(=O)N2[C@H](C1)[C@H](c1ccc(C#CC3CC3)cc1)[C@@H]2CO	-
COc1cccc(CNC(=O)[C@H]2[C@H](CO)[C@H]3Cn4c(cccc4=O)[C@@H]2N3C(=O)C2CCCC2)c1	-
N#C[C@H]1[C@@H](c2ccc(/C=C/c3ccccc3)cc2)[C@@H](CO)N1C(=O)C1CCOCC1	-
C/C=C/c1ccc([C@@H]2[C@@H](CO)N3C(=O)CN(Cc4ccccc4)C[C@@H]23)cc1	-
Cc1ccccc1-c1ccc([C@@H]2[C@H]3CN(C(=O)Nc4ccc(F)cc4)CCCCN3[C@H]2CO)cc1	-
CO[C@@H](CN(C)C(=O)C1CCOCC1)[C@H](C)CN(C(=O)Nc1ccc(C(F)(F)F)cc1)[C@@H](C)CO	-
COCC(=O)N1CC(=O)N2[C@H](CO)[C@H](c3ccc(C#CCc4ccccc4)cc3)[C@H]2C1	-
O=C(c1cnccn1)N1CC(=O)N2[C@H](CO)[C@@H](c3ccc(C4=CCCCC4)cc3)[C@H]2C1	-
COCC(=O)N1CC(=O)N2[C@@H](CO)[C@@H](c3ccc(C#Cc4cccnc4)cc3)[C@@H]2C1	-
COc1ccc2c3c([nH]c2c1)[C@@H](CO)N(Cc1cccc(F)c1)CC31CCN(C(C)=O)CC1	-4.2
O=C(C1CCC1)N1CC(=O)N2[C@@H](CO)[C@H](c3ccc(C#Cc4cccc(F)c4)cc3)[C@@H]2C1	-3.37
COCC(=O)N1CCCCN2[C@@H](CO)[C@@H](c3ccc(-c4ccc(C)cc4)cc3)[C@@H]2C1	-
SMILES	IDE exosite inh
Cc1ccccc1-c1ccc([C@@H]2[C@H](CO)N3CCCCN(S(C)(=O)=O)C[C@@H]23)cc1	-10.3
CC(C)(O)C#Cc1ccc([C@H]2[C@H]3CN(C(=O)c4cccnc4)CCCCN3[C@H]2CO)cc1	-
Cc1ccccc1-c1ccc([C@H]2[C@H](CO)N3CCCCN(C(=O)Nc4ccc(F)cc4)C[C@@H]23)cc1	-
OC[C@@H]1[C@H](c2ccc(C#Cc3ccccc3F)cc2)[C@@H]2CN(CC3CCOCC3)CCCCN12	-
O=C(Nc1cc(F)ccc1F)N1CC(=O)N2[C@H](C1)[C@@H](c1ccc(-c3cccc(F)c3)cc1)[C@@H]2CO	-
CS(=O)(=O)N1[C@H](C#N)[C@H](c2ccc(C#CC3CCCCC3)cc2)[C@H]1CO	-
CCCC#Cc1ccc([C@H]2[C@@H](CO)N3CCCCN(S(C)(=O)=O)C[C@H]23)cc1	-

Screening results from PubChem.
